Values without a mark were called inactive. Calls of active or inactive are those of the source.

A short description of this experiment: budding yeast growth changes without added modifier – OD600, strain BY4716, 24 h, basal condition, primary screen (AID 1173). Conditions: S. cerevisiae BY4716 growth, OD600, 24 h; higher = more signal, called active from +8 up or from −8 down.
As to `CCOC(=O)C[C@H]1[C@H](OC(=O)Cc2ccc3c(c2)OCO3)[C@@H](NC(=O)CC(C)C)c2cc(OCCCO)ccc2N1C(=O)Cc1ccc(OC)cc1`, the z-score is -0.252.

Take `CCOC(=O)C1=C[C@@H](c2ccccc2)N(S(=O)(=O)c2ccc(C)cc2)[C@H]1c1ccccc1Cl`: the z-score was 2.1.

As for `C[N+](C)(C)CCCC[C@@H]1NC(=O)[C@H]2C[C@@H](C(=O)NCCCCCCN)[C@@H](c3ccc(O)cc3)N2C1=O`, the z-score is 0.252.

Turning to `C=C(COC)C(=O)CC[C@@H](OC(=O)c1cccnc1)c1ccc(OCCO)cc1`, the z-score was -16 (active). Under `COC(=O)[C@@]1(Cc2ccc(OC)cc2)[C@H]2c3cc(C(=O)N4CCCC4)n(Cc4c(-c5ccccc5)noc4C)c3C[C@H]2CN1C(=O)c1ccccc1` stands 1.63. To `COCCCNC(=O)[C@]1(CCS(=O)(=O)c2ccccc2)N=C(c2ccc(OCCCO)cc2)O[C@@H]1c1ccccc1CN=[N+]=[N-]` belongs 1.67. To `COC(=O)[C@@]1(Cc2ccc(F)cc2)[C@H]2c3cc(C(=O)N(C)C)n(CCc4ccc(O)c(OC)c4)c3C[C@H]2CN1C(=O)c1ccccc1` belongs 0.358; to `COC(=O)[C@@]1(Cc2ccccc2)[C@H]2c3cc(C(=O)N(C)C)n(CCN4CNCC4=O)c3C[C@H]2CN1C(=O)c1ccccc1`, 1.13; to `O=C1O[C@H](c2ccccc2)[C@H](c2ccccc2)N2[C@H]1[C@@H](C(=O)Nc1nc3ccccc3s1)[C@]1(C(=O)Nc3ccc(C#CCCO)cc31)[C@H]2c1ccc(O)cc1`, 0.14. As to `COC(=O)c1cn(C[C@@H](Cc2ccccc2)NC(=O)N[C@H](CO)CCc2oc(C(C)=O)c(C(=O)OC)c2C(=O)OC)nn1`, the z-score was -1.3. Under `COCCOC(=O)N1C(=O)[C@@]2(c3cc(C#CC4=CCCCC4)ccc31)[C@H](C(=O)N1CCCCCCC1)[C@H]1C(=O)O[C@H](c3ccccc3)[C@H](c3ccccc3)N1[C@@H]2c1ccc(O)cc1` stands 0.566; under `CCOC(=O)C[C@H]1[C@H](OC(=O)c2ccccc2-c2ccccc2)[C@@H](NC(=O)C2CCCCC2)c2cc(OCCCO)ccc2N1C(=O)Cc1ccc(OC)cc1`, 0.0422. To `COc1ccc(-c2cc3c(c(CCc4ccccc4)n2)[Si](C(C)C)(C(C)C)OC3)cn1` belongs 0.0476. To `COC(=O)[C@@]1(Cc2ccccc2)[C@H]2c3cc(C(=O)N(C)C)n(CCc4ccc(O)c(OC)c4)c3C[C@H]2CN1C(=O)c1ccccc1` belongs 0.483.

As for `COC(=O)Cn1c(C(=O)N(C)C)cc2c1C[C@H]1CN(C(=O)c3ccccc3)[C@@](Cc3ccc(F)cc3)(C(=O)OC)[C@@H]21`, the z-score was 2.15. `C=CCNC(=O)[C@H]1[C@@H]2C(=O)O[C@@H](c3ccccc3)[C@@H](c3ccccc3)N2[C@@H](c2ccc(O)cc2)[C@]12C(=O)N(C(=O)OCCOC)c1ccccc12`: the z-score was 0.628. To `CC(C)N1C(=O)c2ccccc2[C@@H](C(=O)NC2CC2)[C@@H]1c1ccc(CO)cc1` belongs 0.164; to `O=C1N(Cc2ccccc2)Cc2ccccc2[C@@H]2OC(c3ccc(OCCCO)cc3)=N[C@]12CCS(=O)(=O)c1ccccc1`, 0.691; to `CC(C)C(=C=CC[C@H](O)c1ccc(OCCO)cc1)C[C@H](O)c1ccccn1`, -1.7.

As for `COC(=O)c1nc2oc1CC[C@@H](CO)NC(=O)N(C)Cc1cnnn1C[C@H](Cc1ccccc1)NC2=O`, the z-score was -1.07. On to `CCOC(=O)C[C@H]1[C@H](OC(=O)Cc2ccc3c(c2)OCO3)[C@@H](NC(=O)Cc2ccc(OC)cc2)c2cc(OCCCO)ccc2N1C(=O)c1ccc2ccccc2n1`, for which the z-score is -1.12.

Consider `CCCCCCCCCCC(O)C1C=CC2C(=O)N(C)C(=O)C2N1NC(=O)OC(C)(C)C` (stereo unspecified), for which the z-score was -5.22.

Regarding `O=C1NC(=O)C2C1C=CC(C(O)c1c(F)cccc1Cl)N2Nc1ccc(Cl)cc1Cl` (stereo unspecified), the z-score is -14.8 (active).

Turning to `O=C1O[C@H](c2ccccc2)[C@H](c2ccccc2)N2[C@H]1[C@@H](C(=O)Nc1nc3ccccc3s1)[C@]1(C(=O)Nc3ccc(C#CC4(O)CCCCCC4)cc31)[C@H]2c1ccccc1OCCO`, the z-score was 1.49. To `CC(C)[Si](C#C[Si](C(C)C)(C(C)C)C(C)C)(O[C@H](C)c1cn([C@H](CO)Cc2ccccc2)nn1)C(C)C` belongs 0.427; to `COCCCNC(=O)[C@@]1(Sc2ccc(C)cc2)CC(=O)N(C2CCCCC2)[C@@H]1c1ccc(CO)cc1`, -0.0904; to `O=C1C2C=CC(C(O)c3ccccc3)N(Nc3ccccc3F)C2C(=O)N1c1ccccc1` (stereo unspecified), -1.64.

Turning to `CCC[C@@H]1C[C@@]1(CCC)[C@@H](NC(=O)OCc1ccccc1)c1ccc(-c2ccccc2)cc1`, the z-score is -2.75. In the case of `N#Cc1ccc(C(O)C2C=CC3C(=O)N(c4ccccc4)C(=O)C3N2Nc2ccccc2)cc1` (stereo unspecified), the z-score is -2.46.

Take `C=CCC(OC(C)=O)[C@@H]1[C@@H](N(Cc2ccc(-c3ccccc3)cc2)C(=O)Cc2ccc(F)cc2)c2cc(OCCCO)ccc2N1C(=O)Cc1ccc(OC)cc1` (stereo partly specified): the z-score is 0.637. Under `COc1ccc([Si](C)(C)[C@@H]2[C@@H](CC(=O)N(CCO)Cc3ccccc3)O[C@]3(C(=O)N(c4ccccc4)c4ccccc43)[C@H]2C)cc1` stands -1.74. Under `COC(=O)[C@@]1(Cc2ccccc2)[C@@H]2C(=CC(=O)[C@H]2CC(=O)C(=O)N(C)C)CN1C(=O)c1ccccc1` stands 0.292; under `CN(C)C(=O)[C@@]1(Cc2ccccc2CN=[N+]=[N-])N=C(c2ccc(OCCCO)cc2)O[C@H]1c1ccccc1CN=[N+]=[N-]`, 1.12. Under `CCOc1cc(C(O)C2C=CC3C(=O)N(c4ccccc4)C(=O)C3N2Nc2ccc(C#N)cc2)ccc1O` (stereo unspecified) stands -0.0687; under `COc1ccc([Si](C)(C)[C@@H]2[C@@H](CC(=O)N3Cc4ccccc4C[C@H]3CO)O[C@]3(C(=O)N(Cc4cccc(N5C(=O)c6cccc7cccc5c67)c4)c4ccccc43)[C@H]2C)cc1`, 0.517; under `COc1ccc(-c2nc(-c3ccccc3)c3c(c2C)CO[Si]3(C(C)C)C(C)C)cn1`, 0.232.

The record behind these values is PubChem BioAssay.
